Measured values reported in PubChem BioAssay (Tox21).
Inconclusive results are not listed. Activity calls are given as the source filed them. Calls follow the shape of the dose curve; as a rule, active = well fitted activation curve with a large enough effect in the signal ratio in the repeat runs (not every such curve was filed as active); inconclusive = weak or mixed curves; inactive = flat fitted curve, though single readings scatter; the % refers to the signal ratio.

assay: qHTS assay to identify small molecule agonists of H2AX (AID 1224845); conditions: CHO-K1 phospho-H2AX Ser139 HTRF, 3 h; series mostly up to 154 µM; activation (H2AX phosphorylation): at the top concentration; also: potency is read from the fitted curve at half-maximal effect
In short: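 Phospho-H2AX Ser139 measured by HTRF (ex 320 nm; em 665 and 620 nm) after 24 hr antibody incubation. Compounds, 15 concentrations, 0.76% DMSO, were applied to CHO-K1 cells for 3hr at 37C before lysis.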
% is scaled to controls: 0 for no effect and ±100 for the full control effect.

SMILES	activation (H2AX phosphorylation)	Potency
CN1CCCC(n2nc(Cc3ccc(Cl)cc3)c3ccccc3c2=O)CC1 (centres undefined)	-4.9% [at 70.9 µM] (inactive)	–
CCC1NC(=O)c2cc(S(N)(=O)=O)c(Cl)cc2N1 (centres undefined)	0.197% [at 70.9 µM] (inactive)	–
CCC=CC#N	-0.0324% (inactive)	–
CC1CC(C)C(=O)C1=O (centres undefined)	0.454% (inactive)	–
C1COC1	3.08% (inactive)	–
CCCCCCC(C)(C)C(=O)O	2.02% (inactive)	–
Cc1cccc(N(C)C(=S)Oc2ccc3c(c2)CCC3)c1	-0.629% [at 70.9 µM] (inactive)	–
CC1CC(OC(=O)C(O)c2ccccc2)CC(C)(C)N1C (centres undefined)	0.0098% [at 70.9 µM] (inactive)	–
CCOC(C)=O	1.53% (inactive)	–
CCCCC(CC)COP(=O)(O)O (centres undefined)	-0.255% (inactive)	–
CC(CCC(=O)O)C(=O)O (centres undefined)	-1.37% (inactive)	–
CCC(C)COC(=O)CC(C)C (centres undefined)	-1.53% (inactive)	–
CCCCN(CCCC)C(C(N)=O)c1ccc(OC)cc1 (centres undefined)	-2.96% [at 70.9 µM] (inactive)	–
Cc1ccco1	-1.03% (inactive)	–
CCCCCC[C@@H](O)C/C=C\CCCCCCCC(=O)OCC(O)CO (some centres undefined)	-2.82% (inactive)	–
CCOC(=O)/C=C/C(=O)OCC	-2.51% (inactive)	–
C[C@@H]1CN(CCCn2c3ccccc3c3ccccc32)C[C@H](C)N1	0.645% [at 70.9 µM] (inactive)	–

SMILES	activation (H2AX phosphorylation)	Potency
O=c1[nH]c2ccc(Cl)cc2o1	0.258% (inactive)	–
O=C1Cc2cc(Cl)ccc2N1	-0.595% [at 70.9 µM] (inactive)	–
CCC(C)COC(C)=O (centres undefined)	-1.53% (inactive)	–
Nc1nnc(-c2ccc([N+](=O)[O-])o2)o1	2.87% (inactive)	–
Cc1cc(O)c(C)c(C)c1O	-0.594% [at 70.9 µM] (inactive)	–
CC(=O)OCC(=O)NCCCOc1cccc(CN2CCCCC2)c1	1.08% [at 70.9 µM] (inactive)	–
O=C(/C=C/c1ccccc1)OCCc1ccccc1	-3.54% (inactive)	–
CC(=O)Nc1ccc(C)cc1C	-1.62% (inactive)	–
CCCCCC[C@@H](O)C/C=C\CCCCCCCC(=O)O	0.472% (inactive)	–
NCCNCCO	0.828% (inactive)	–
Cc1ccc2c(Br)cc(Br)c(O)c2n1	–	39.1 µM (active)
O=C(O)C[C@H](NC(=O)OCc1ccccc1)C(=O)O	-1.34% (inactive)	–
O=C(Nc1cccc2c(=O)cc(-c3nn[nH]n3)oc12)c1ccc(OCCCCc2ccccc2)cc1	-4.6% [at 70.9 µM] (inactive)	–
CC(=O)c1ccc([N+](=O)[O-])cc1	0.637% (inactive)	–
CC[N+](CC)(CCNC(=O)C(=O)NCC[N+](CC)(CC)Cc1ccccc1Cl)Cc1ccccc1Cl	-0.99% [at 70.9 µM] (inactive)	–
Cc1ccc(C(C)(C)O)cc1	-0.0235% (inactive)	–

assay: qHTS assay to identify small molecule agonists of the hypoxia (HIF-1) signaling pathway (AID 1224846); conditions: HRE-bla ME-180 cells, beta-lactamase ratio, 17 h; series mostly up to 76.8 µM; activation: at the top concentration
In short: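 ME-180 HRE-bla reporter cells; compounds in DMSO, 17 h at 37C; read-out beta-lactamase via CCF4-AM FRET.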

SMILES	activation
C=C(C)[C@@H]1CCC2=CCC[C@@H](C)[C@]2(C)C1	-0.227% (inactive)
CN1CCCC(n2nc(Cc3ccc(Cl)cc3)c3ccccc3c2=O)CC1 (centres undefined)	0.853% [at 35.5 µM] (inactive)
CCC1NC(=O)c2cc(S(N)(=O)=O)c(Cl)cc2N1 (centres undefined)	-0.135% [at 35.5 µM] (inactive)
CCC=CC#N	-1.28% (inactive)
CC1CC(C)C(=O)C1=O (centres undefined)	-0.889% (inactive)
C1COC1	0% (inactive)
CCCCCCC(C)(C)C(=O)O	0.0566% (inactive)
O=C1c2ccccc2C(=O)c2c(O)c(O)cc(O)c21	-0.628% (inactive)
CCOC(C)=O	-0.259% (inactive)
CCCCC(CC)COP(=O)(O)O (centres undefined)	1.53% (inactive)
CCCCN(CCCC)C(C(N)=O)c1ccc(OC)cc1 (centres undefined)	0.237% [at 35.5 µM] (inactive)
Cc1ccco1	0.141% (inactive)
CCCCCC[C@@H](O)C/C=C\CCCCCCCC(=O)OCC(O)CO (some centres undefined)	3.87% (inactive)
CCOC(=O)/C=C/C(=O)OCC	-0.0703% (inactive)
O=C1Cc2cc(Cl)ccc2N1	-0.427% [at 35.5 µM] (inactive)
CCC(C)COC(C)=O (centres undefined)	-0.609% (inactive)
Nc1nnc(-c2ccc([N+](=O)[O-])o2)o1	0.869% (inactive)
Cc1cc(O)c(C)c(C)c1O	-0.46% [at 35.5 µM] (inactive)
Oc1cccc(Nc2ccccc2)c1	-0.343% (inactive)
CC(=O)OCC(=O)NCCCOc1cccc(CN2CCCCC2)c1	0.275% [at 35.5 µM] (inactive)
O=C(/C=C/c1ccccc1)OCCc1ccccc1	-0.854% (inactive)
NCCNCCO	-0.138% (inactive)
O=C(O)C[C@H](NC(=O)OCc1ccccc1)C(=O)O	-1.31% (inactive)
CCOC(=O)c1ccc(I)cc1	-0.529% (inactive)
CC(=O)c1ccc([N+](=O)[O-])cc1	-0.888% (inactive)
CC[N+](CC)(CCNC(=O)C(=O)NCC[N+](CC)(CC)Cc1ccccc1Cl)Cc1ccccc1Cl	-2.26% [at 35.5 µM] (inactive)
